MITF inh: inhibitors of human MITF | O75030 | AID 1259374 | 650,000 compounds, 0.91% hits | AlphaScreen MITF homodimerization, bead proximity signal | inhibition, % at 2.6 µM; in the data active means inhibition above about 50%;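 further: 0% = vehicle wells with protein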
Target sequence (O75030 whole entry, looked up): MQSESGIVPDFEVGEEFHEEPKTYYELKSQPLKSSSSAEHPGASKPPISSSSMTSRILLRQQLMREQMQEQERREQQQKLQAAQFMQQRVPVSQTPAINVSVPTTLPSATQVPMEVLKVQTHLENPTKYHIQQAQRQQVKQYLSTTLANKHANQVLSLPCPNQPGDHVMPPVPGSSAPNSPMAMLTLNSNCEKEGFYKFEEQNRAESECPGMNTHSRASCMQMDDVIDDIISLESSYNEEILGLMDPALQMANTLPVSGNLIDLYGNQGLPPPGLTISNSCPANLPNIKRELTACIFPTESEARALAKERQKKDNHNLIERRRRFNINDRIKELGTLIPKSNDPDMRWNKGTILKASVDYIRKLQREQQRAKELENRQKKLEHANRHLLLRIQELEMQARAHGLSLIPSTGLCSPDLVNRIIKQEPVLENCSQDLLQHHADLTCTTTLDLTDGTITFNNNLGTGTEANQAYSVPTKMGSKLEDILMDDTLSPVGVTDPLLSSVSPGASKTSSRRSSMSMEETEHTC
GPR151 activ: activators of human GPR151. Q8TDV0. activation, % at 11.2 µM. 650,000 compounds, 1% hits. PathHunter beta-arrestin GPR151 cells, luminescence; in the data active means activation above about 4.9%;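 further: 0% = median of compound wells and 100% = cells with positive control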
FBW7 activator: activators of human E3 ligase FBW7 | AlphaScreen FBW7–phospho-cyclin E peptide binding, activator screen | AID 1259310 | normalized activity (activation), % at 26.1 µM | Q969H0 | 650,000 compounds, 0.13% hits; in the data active means normalized activity above about 1.9%;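 further: purified mutant Fbw7 with reduced substrate affinity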
TEAD-YAP inh: TEAD-YAP interaction inhibition; inhibition, % at 9.12 µM; 640,000 compounds, 1.4% hits; AID 1259422; HEK-TIYL cells, TEAD-Gal4/YAP UAS-luciferase luminescence; in the data active means inhibition above about 32%;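 further: 0% = median of test compound wells and 100% = reference inhibitor wells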
* hit, by the source's call; . = no result given. The list is not random: actives were taken first. Their share in the collection is about 3.5%.

SMILES	MITF inh	GPR151 activ	FBW7 activator	TEAD-YAP inh
Cc1cc(S(=O)(=O)O)c(C(C)C)cc1N	22	-1	4.1*	8
COc1cccc2cc(C(=O)N3CCN(C)CC3)c(=O)oc12	-15	3	0	3
Cc1ccc(/C=N/NC(=O)C2COc3ccccc3O2)cc1 (centres undefined)	18	0	0	51*
CCCCc1nc(SCc2cccnc2)c2c(=O)n(C)c(=O)n(C)c2n1	-10	2	0	8
COc1cccc(Cc2nc3c(OC)cc(-c4cn[nH]c4)cc3c(=O)[nH]2)c1	-1	1	0	30
c1ccc2c(Nc3nc(Nc4ccc5c(c4)OCO5)c4ncn(-c5ccsc5)c4n3)nccc2c1	4	1	0	49*
COC(=O)c1sc2cc([N+](=O)[O-])cc(Sc3ccccc3)c2c1N	-1	0	0	1
CCC(C)N(CC(=O)Nc1cccc(C)c1C)C(=O)CCl (centres undefined)	-14	0	0	69*
CCC(C(=O)N1CCC(C)CC1)n1nc(C)c2sc3ccccc3c2c1=O (centres undefined)	9	-1	0	0
CCOC(=O)c1c(C)oc2ccc(NS(=O)(=O)c3ccc(OCC)cc3)cc12	13	1	0	54*
CC1C(c2ccc3ccccc3n2)=CNc2ccccc21 (centres undefined)	4	-1	0	41*
COC(CNC(=O)c1ccc2c(c1)N=C(C)c1c(C)ccc(C)c1S2)OC	1	-1	0	58*
Cc1cc(N2CCCC2)c(C)cc1C=O	3	3	0	-11
COc1ccc(C(c2nnnn2C(C)C)N2CCN(c3ccccc3OC)CC2)cc1 (centres undefined)	3	-1	0	-5
COc1cccc(C=O)c1OC(=O)c1ccc2ccccc2c1	19	1	1	-17
COC(=O)c1c(OCc2ccc(F)cc2)cc(=O)n2c1CCN(Cc1cccs1)CC2	20	2	0	-2
CCOC(=O)C1=C(C)Nc2ncnn2C1c1cc(Br)c(OC)c(OC)c1 (centres undefined)	-4	-2	0	50*
O=C(Nc1ccc(O)cc1)c1c(O)c2c([nH]c1=O)CCCC2	4	2	0	68*
CCn1c(-c2cccc(Cl)c2)n[nH]c1=S	12	-1	0	5
O=[N+]([O-])c1cc(Cl)c(Sc2nc3ccccc3s2)c(Cl)c1	35	0	1	49*
COc1cc(OC)cc(C(=O)N/N=C(\C)CC(=O)Nc2ccccc2C(F)(F)F)c1	-2	-2	0	49*
CC(=O)OC[C@H]1O[C@H](CCO/N=C/[C@@H](C)[C@H](OCc2ccccc2)C(C)C)C=C[C@@H]1OC(C)=O	-8	1	0	.
CS(=O)(=O)NC1CCC(Nc2cc(Nc3ccccc3C(N)=O)c(C(F)(F)F)cn2)CC1 (centres undefined)	11	-2	1	98*
O=C(NCC1CCC2(CCN(Cc3ccc(-c4ccccc4)cc3)CC2)O1)c1ccco1 (centres undefined)	7	1	0	-5
O=C(O)CCC(=O)N1N=C(c2ccccc2)CC1c1ccccc1 (centres undefined)	13	0	1.9*	-7
SMILES	MITF inh	GPR151 activ	FBW7 activator	TEAD-YAP inh
Cc1cc(C)n(C(=O)c2csc(-n3nc(C)cc3C(F)(F)F)n2)n1	2	3	0	1
O=C(NC1CCCCC1)N1CCC(c2nc3c(nnn3Cc3ccccc3)c(=O)[nH]2)CC1	10	2	0	44*
CCN1CCN(Cn2nc3c4ccccc4ncn3c2=O)CC1	-9	0	0	0
OCCNc1nc(Nc2ccc(-n3ccnc3)cc2)nc2c1ncn2-c1ccsc1	4	1	0	47*
COc1ccc(C2=CC(c3ccc(OC)cc3OC)n3ncnc3N2)cc1 (centres undefined)	16	1	0	56*
COc1cc(NC(=O)c2ccc3nc(-c4c(C)nn(C)c4C)sc3c2)cc(OC)c1OC	3	-1	0	35*
Cc1ccc(C(Nc2ccccn2)c2ccc3cccnc3c2O)s1 (centres undefined)	35	0	0	81*
Nc1ccc(-c2nc3cc(Cl)cc(Cl)c3o2)cc1	14	-1	0	-38
N#C/C(=C(/O)COc1ccccc1)c1nnc2n1CCCCC2	-5	-1	0	2
CCCCOc1ccccc1C1CC(=O)Nc2cc(C)c(C)cc21 (centres undefined)	12	1	0	4
CC(=O)Nc1ccc(Nc2nc(Nc3cnccn3)nc3c2ncn3C(C)C)cc1	0	0	0	41*
CC1(C)CC2CC(C)(CN2c2ccc(C(=O)O)cc2[N+](=O)[O-])C1 (centres undefined)	6	-1	0	35*
O=C(NC1CCN(Cc2ccccc2)CC1)c1cnc(-c2ccccc2)s1	-3	1	0	9
Cc1cccc(OCC(=O)Nc2sc3c(c2C(N)=O)CCCC3)c1	-7	2	0	53*
O=C(Nc1ccccc1F)c1cnc2ccccn2c1=O	9	-2	0	54*
CCOC(=O)C1=CN(c2cc(C)cc(C)c2)C=C(C(=O)OCC)C1c1ccc(F)cc1	3	-1	0	-2
O=C(Nc1cc(Cl)cc(Cl)c1)c1cc(S(=O)(=O)N2CCN(c3ccccc3F)CC2)ccc1F	6	-1	0	1
CC[n+]1c(-c2ccc(C)cc2)csc1Nc1c(C)cc(C)cc1C	22	3	0	5
O=C(N/N=C/c1cccc(O)c1)c1ccc(F)cc1	8	-1	0	35*
COc1cccc(NC(=O)CN(C)S(=O)(=O)c2ccc(F)cc2)c1	-10	0	0	3
O=C(O)CCCN1C(=O)/C(=C\c2ccc(OC(F)F)cc2)SC1=S	8	2	0	59*
CC(C)CC1=NN(C(=O)c2ccc(O)cc2)C(O)(C(F)(F)F)C1 (centres undefined)	2	4	0	2
CCN(CC)S(=O)(=O)c1ccc(Cl)c(C(=O)Oc2cccc(NC(=O)c3ccc(OC)cc3)c2)c1	2	-2	0	67*
O=C1NN(c2ccc(F)c(Cl)c2)C(=O)/C1=C\c1ccc(Br)cc1	19	-1	1	7
CCN1CCN(CCC(=O)Nc2ccccc2F)CC1	12	-4	0	-19
SMILES	MITF inh	GPR151 activ	FBW7 activator	TEAD-YAP inh
COc1ccc(N2CCN(c3c(-c4ccc5c(c4)OCC(=O)N5)c(=O)c3=O)CC2)cc1	-2	-2	0	1
O=C(Nc1ccc2oc(-c3ccccc3Cl)nc2c1)c1cc(I)ccc1Cl	8	0	0	-7
COc1ccc(OC)c(/C=C2\C(=O)ON=C2c2ccccc2)c1	77*	0	0	-8
Fc1ccc(-c2cn3cc(Cl)ccc3n2)cc1	14	-8	0	37*
Cc1c(C)n2c3c(cc([N+](=O)[O-])cc13)CCC2	-8	-1	0	3
O=C(CN1CCN(S(=O)(=O)c2ccc3ccccc3c2)CC1)Nc1ccc(F)cc1	-8	-1	0	-3
COc1ccc(/C=C/c2ccc3ccccc3[n+]2[O-])cc1	3	-3	0	72*
